About 1,200 (52%) of roughly 2,300 compounds were called active. Another 34% or so got no clear call; they are omitted. So high a share suggests a set chosen from earlier hits. The list shows a part of the results. A number with no mark means an inactive call. The call rests on the fitted dose curve; in most records, active means well fitted inhibition curve with a large enough effect; inconclusive means small, poorly fitted or top-dose-only effect, or effect the other way; inactive means no such curve, though single readings can be large or run the other way. Square brackets hold non-standard residues; d marks the D form. Peptide text beside a SMILES is read from it. * marks the point of attachment. ξ: configuration not given here. ξF = NC(Cc1ccccc1)C(=O)O; Cbz = O=C(OCc1ccccc1)*
Experiment: Confirmation screen for delayed death inhibitors of the malarial parasite plastid, 48 hour incubation; further: nearly all actives have a fitted effect of over 65% in size
Conditions: P. falciparum-infected erythrocytes, luciferase growth; series mostly up to 28.7 µM; activity change, negative = inhibition: at the top concentration
Method in brief: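 Erythrocytes infected with luciferase-expressing P. falciparum (2% hematocrit, 0.1% parasitemia) incubated with compounds 48 hours at 37 C, 5% CO2, in RPMI/Albumax. Growth inhibition scored as reduced luminescence after detection reagent.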
On the % scale 0 is the no-effect control and ±100 the full control effect; potency means the concentration at half of the fitted maximal effect.

SMILES	Potency	activity change, negative = inhibition [%]
Cc1cc(NC(=O)CSCC(=O)Nc2ccccc2Oc2ccccc2)no1	14.1 µM (active)	–
N#C/C(=C\c1ccc(-c2ccc(C(=O)O)cc2)o1)C(=O)Nc1ccc(F)cc1	14.1 µM (active)	–
C=C(C)n1c(=O)n(Cc2ccccc2C)c2ccccc21	12.6 µM (active)	–
Cc1ccc2cc3cc(C(=O)NCCCN4CCCC4=O)oc3nc2c1	3.16 µM (active)	–
COc1cc(NC(=O)C2CCN(S(=O)(=O)c3ccc(N4CCCC4=O)cc3)CC2)cc(OC)c1	14.1 µM (active)	–
O=C(Nn1c(COc2ccccc2)nc2ccccc2c1=O)C(Cl)(Cl)Cl	–	-23.8
Cc1ccc(C)c(SCc2noc(C(=O)NC(C)C)c2C(=O)O)c1	–	-13.7
COc1ccc(-c2c(-c3ccc(OC)c(C)c3O)n[nH]c2C)cc1	14.1 µM (active)	–
CC(=O)/C(C#N)=C1\NC(=O)C(Cc2cc(Cl)ccc2Cl)S1 (stereo unspecified)	14.1 µM (active)	–
COc1cccc(C2=CC(=O)C[C@H](c3ccc(F)cc3)C2)c1OC	–	-27.1
Cc1cccc(C)c1N1CCN(C(=O)c2ccc3c(c2)OCO3)CC1	15.8 µM (active)	–
COc1ccc(NC(=O)CCCn2nc(C)c3c(C)n(-c4ccccc4)nc3c2=O)cc1	11.2 µM (active)	–
CCCCNC(=O)c1onc(CSc2cc(C)ccc2C)c1C(=O)O	–	-13.3
Cc1nn(Cc2ccccc2Cl)c(C)c1C(=O)Nc1nnc(C2CC2)s1	11.2 µM (active)	–
CC(C)(C)c1cc(C(=O)NNc2cccc(Cl)c2)n(Cc2ccccc2)n1	12.6 µM (active)	–
CN1CC2=Cc3ccccc3OC23Oc2ccccc2C=C3C1	3.98 µM (active)	–
O=C(NCCN1CCN(c2ccc([N+](=O)[O-])cc2)CC1)NCc1ccccc1	12.6 µM (active)	–
Cn1cc([N+](=O)[O-])c(C(=O)Nc2nccs2)n1	–	0.495
Cc1ccccc1NC(=O)Cc1nnc(SCC(=O)NC2CCCCC2)n1C	–	-9.87
CC(C)N(c1ccccc1)c1ccc(NC(=O)CCl)cc1	11.2 µM (active)	–
COc1ccc(NC(=O)Cc2ccc(Cl)cc2)cc1S(=O)(=O)N1CCCCC1	12.6 µM (active)	–
O=C/C=C/c1c(-c2ccccc2)cc2oc3ccccc3cc1-2	–	-24.6
CN1C(=O)Cc2cc(S(=O)(=O)N3CCN(c4cccc(C(F)(F)F)c4)CC3)ccc21	11.2 µM (active)	–

SMILES	Potency	activity change, negative = inhibition [%]
COc1cc(OC)c(OC)cc1CN1CCN(C(=O)c2cccc3ccccc23)CC1	12.6 µM (active)	–
CCOC(=O)CNC(=O)C(Cc1ccccc1)NC(=O)OCc1ccccc1 (stereo unspecified) (Cbz-[ξF]-Gly-OEt)	–	-0.99
CCCSCCCNC(=O)c1ccccc1NC(=O)C1=CSCCO1	12.6 µM (active)	–
COCCNC(=O)CCCCCN1C(=O)CCC1=O	–	-8.65
C=CCn1c(SCc2cc(=O)n3cc(C)ccc3n2)nnc1-c1ccc(F)cc1	14.1 µM (active)	–
OCC1(CCOc2ccccc2)CCN(Cc2nc3ccc(F)cc3[nH]2)CC1	12.6 µM (active)	–
O=C1C(=O)c2ccccc2C(O)=C1C1CCC(c2ccc(Cl)cc2)CC1 (stereo unspecified)	0.02 µM (active)	–
O=C(C[n+]1cc(Br)cc2ccccc21)c1ccccc1	10 µM (active)	–
CCN(CC(=O)Nc1ccc(S(=O)(=O)N2CCOCC2)cc1)Cc1ccccc1	12.6 µM (active)	–
CC(C)(C)OC(=O)[C@H]1[C@H](c2ccc([N+](=O)[O-])cc2)C2(C(=O)c3ccccc3C2=O)C2c3ccccc3C=NN21 (stereo partly specified)	4.47 µM (active)	–
COc1ccc2[nH]c(=O)c(CN(CCCN(C)C)C(=O)Nc3ccc(F)cc3)cc2c1	14.1 µM (active)	–
CN(C)S(=O)(=O)c1ccc(Cl)c(NC(=O)CN2C(=O)NC(C)(C3CC3)C2=O)c1 (stereo unspecified)	14.1 µM (active)	–
CCOc1ccc2nc(C)cc(Nc3cccc([N+](=O)[O-])c3)c2c1	2 µM (active)	–
COc1cc(OC)c2c(-c3cccc(-c4cccc(N)c4)c3)cc(=O)oc2c1	10 µM (active)	–
CCCN1CCc2c(sc3nc(SCC)n(-c4ccc(OC)cc4)c(=O)c23)C1	1.26 µM (active)	–
COc1ccc(C(=O)NCC(=O)N/N=C/c2ccc([N+](=O)[O-])s2)cc1OC	11.2 µM (active)	–
COc1ccc(-c2nnc3ccc(SCC(=O)Nc4nc5ccc(C)cc5s4)nn23)cc1OC	1.26 µM (active)	–
CCOC(=O)CCC(=O)Nc1ncnc2c1C(c1ccccc1)c1c(ccc3ccccc13)O2 (stereo unspecified)	8.91 µM (active)	–
COc1ccc2[nH]c3c(NCCN(C(C)C)C(C)C)ncnc3c2c1	5.62 µM (active)	–
CC(C)c1ccc(NC(=O)c2cc(S(=O)(=O)N3CCCC3)c[nH]2)cc1	12.6 µM (active)	–
Cn1nnnc1Sc1ncnc2scc(-c3ccsc3)c12	4.47 µM (active)	–
Cc1c(-c2ccccc2)nc2ccccc2c1C(=O)Nc1ccncc1	0.501 µM (active)	–
COc1ccccc1C(=O)Nc1ccc2nc3n(c(=O)c2c1)CCCC3	11.2 µM (active)	–

SMILES	Potency	activity change, negative = inhibition [%]
COc1cccc(NC(=O)CSc2nc3n[nH]c(C)c3c(=N)n2-c2cccc(OC)c2)c1	7.94 µM (active)	–
CCCCN(CCCC)CCC(O)c1cc2c(Cl)cc(Cl)cc2c2cc(C(F)(F)F)ccc12 (stereo unspecified)	0.0316 µM (active)	–
CCN1C(=O)[C@@H]2Cc3c([nH]c4ccccc34)C(c3ccc(OC)cc3)N2C1=S (stereo partly specified)	15.8 µM (active)	–
Cc1cc2c(c(=O)n1Cc1ccco1)C(c1cccnc1)C(C#N)=C(N)O2 (stereo unspecified)	–	-11.5
CCN(CC)CCC[C@H](C)Nc1c2ccc(Cl)cc2nc2ccc(OC)cc12	0.178 µM (active)	–
CC(=O)O[C@H]1C(=O)[C@@]2(C)[C@H]([C@H](OC(=O)c3ccccc3)[C@]3(O)C[C@H](OC(=O)[C@H](O)[C@@H](NC(=O)c4ccccc4)c4ccccc4)C(C)=C1C3(C)C)[C@]1(OC(C)=O)CO[C@@H]1C[C@@H]2O	0.501 µM (active)	–
Nc1nc(SCC(=O)NCC2CCCO2)[nH]c(=O)c1NC(=O)c1ccc(F)c(F)c1 (stereo unspecified)	12.6 µM (active)	–
CC(C)(C)OC(=O)NCCCCCNC(=O)c1[nH]cnc1C(=O)Nc1nccs1	10 µM (active)	–
O=C(O)CCc1ccc(-c2ccccc2)n1-c1ccc(C(=O)O)cc1	–	1.49
Cc1c(/C=N/NC(=O)c2cccs2)c2ccccc2n1Cc1ccccc1Cl	4.47 µM (active)	–
CC1=C(C(=O)NC2CC(C)(C)Cc3c2cnn3-c2ccc(C)cc2)OCCO1 (stereo unspecified)	12.6 µM (active)	–
CCOCCCNC(=O)/C(C#N)=C/c1ccc(-c2ccc(S(=O)(=O)N3CCOCC3)cc2)o1	14.1 µM (active)	–
CC1CCN(C(=O)C2CCCN(c3ncnc4c3nc3n4CCCCC3)C2)CC1 (stereo unspecified)	14.1 µM (active)	–
Cc1ccc(CS(=O)(=O)Cc2ccc(C(=O)NC3CCCC3)o2)cc1	11.2 µM (active)	–
CC1(C)CCSC(/C=C/c2ccccc2)=N1	7.94 µM (active)	–
Cc1ccc(-c2cc(=O)c3ccc(F)cc3[nH]2)cc1	5.01 µM (active)	–
COc1cccc(Nc2ccc(N3CCCCC3)cc2)c1OC	6.31 µM (active)	–
O=C(CSc1ccc(-c2cccnc2)nn1)Nc1ccccc1C(F)(F)F	–	-11.1
OC(c1ccccc1)(c1ccccc1)C1CCN(C(=S)NCCc2ccccc2)CC1	11.2 µM (active)	–
Cc1ccc(Oc2nc3ccccn3c(=O)c2/C=C(\C#N)C(=O)NC2CCS(=O)(=O)C2)c(C)c1 (stereo unspecified)	12.6 µM (active)	–
Cc1ccc2c(c1)N(CCC(=O)NCc1ccco1)C(=O)CO2	–	-8.96
C=CCNC(=O)c1onc(CSc2cc(C)ccc2C)c1C(=O)O	–	-10.4
CC(C)N1CCC2(CC1)N=C(c1ccc3c(c1)OCO3)CC(c1cc(Cl)ccc1O)N2 (stereo unspecified)	2.82 µM (active)	–

SMILES	Potency	activity change, negative = inhibition [%]
Cn1ccc(=Nc2ccc(NC(=O)c3ccc(N=c4ccn(C)c5ccc([N+](=O)[O-])cc45)cc3)cc2)cc1	0.199 µM (active)	–
CN(CCC#N)C(=O)COC(=O)c1ccc2[nH]c3c(c2c1)CCCC3	–	-8.6
COC1C(OC(=O)/C=C/C=C/C=C/C=C/C(=O)O)CCC2(CO2)C1C1(C)OC1CC=C(C)C (stereo unspecified)	0.0562 µM (active)	–
O=C(CSc1nc(-c2ccccc2)cs1)Nc1cccc([N+](=O)[O-])c1	–	-33.8
CCCCC1(c2ccc(F)cc2)NC(=O)N(CC(=O)N2CCN(C(=O)c3ccco3)CC2)C1=O (stereo unspecified)	14.1 µM (active)	–
Cc1c(/C=N/Nc2nc3ccccc3[nH]2)c2ccccc2n1C	0.708 µM (active)	–
C=CCn1cccc(/C=C/C(=O)c2ccc(C(C)(C)C)cc2)c1=S	1.26 µM (active)	–
Cc1onc(-c2c(Cl)cccc2Cl)c1C(=O)Nc1nc(C(C)(C)C)cs1	11.2 µM (active)	–
O=C(NC(=C(Cl)Cl)S(=O)(=O)c1ccc(Cl)cc1)c1ccccc1	–	-9.33
CN(C)S(=O)(=O)c1cccc(NC(=O)CSc2cccc3cccnc23)c1	11.2 µM (active)	–
O=C(CCc1ccccc1)NNC(=O)c1ccccn1	7.94 µM (active)	–
COCCn1c(=O)[nH]c2cc(C(=O)NCc3ccccc3)ccc2c1=O	–	2.77
Cc1ccc(N2C(=O)N3[C@H](c4ccc(F)cc4)[C@@H]4C(=O)N(C5CCCCC5)C(=O)[C@@H]4[C@]3(Cc3ccccc3)C2=O)cc1	5.62 µM (active)	–
CCC1CCCCN1CCCNC(=O)Cn1c(=O)c2cccn2c2cccnc21 (stereo unspecified)	–	-8.96
CC(C)N=C(NS(=O)(=O)c1ccccc1)C(Cl)(Cl)Cl	5.01 µM (active)	–
CC(=O)c1ccc(NC(=O)C[n+]2cccc(C)c2)cc1	–	-2.21
Cc1cc(C)n2nc(C(=O)N/N=C/c3c4ccccc4cc4ccccc34)nc2n1	8.91 µM (active)	–
CCOC(=O)CSc1nnc(NC(=O)c2cccc([N+](=O)[O-])c2)s1	12.6 µM (active)	–
CCCCN(CCCNC(=O)C1CCN(C(=O)c2cc3sccc3n2C)CC1)Cc1ccccc1	5.62 µM (active)	–
Nc1cccc2c1C(=O)N(C(=O)/C=C/c1ccc(F)cc1)C2=O	–	-27.2
N#CCc1nc(C(c2ccccc2)c2ccccc2)no1	7.94 µM (active)	–
COC(=O)C1=C(C)N(CC2CC2)C(=NCc2cc(OC)c(OC)c(OC)c2)N[C@H]1c1ccccc1	12.6 µM (active)	–
